We go through 40 compounds from PubChem BioAssay (NCI).

About 79,000 compounds went through this panel and 15% of them were active in at least one assay; those are over-represented in the sample as a whole. Unmarked numbers belong to inactive results. The source made the active and inactive calls. No stated cut-off is given here; in the data, active means growth inhibition above about 70%; inactive means the rest.

The first assay can be described thus: NCI Yeast Anticancer Drug Screen. Data for the bub3 strain (AID 167). The following applies: S. cerevisiae bub3 mutant strain, at 5.0 µM (retest, dose inferred, filed as 0.5), hits give high values. In a few lines:
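Yeast carrying a defined mutation is treated with each compound, and growth is compared with that of vehicle-exposed cells to give inhibition.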
With `CC(C)N=C(NC(C)C)SCCCCCCSC(=NC(C)C)NC(C)C`, the growth inhibition was 3%.

`CCCCCOC(=S)SSSC(=S)OCCCCC`: the growth inhibition was 0%.

On to `CCCCCCCCCCCCCCCC[N+](C)(C)CC(=O)O`, for which the growth inhibition is 0%.

Consider `Cc1cc(C)c([O-])c(-[n+]2c(-c3ccccc3)cc(-c3ccccc3)cc2-c2ccccc2)c1`, for which the growth inhibition is -2%.

Consider `CC(=O)NNc1ccc(Cl)cc1[N+](=O)[O-]`, for which the growth inhibition was 3%.

Take `O=C(NC(=Nc1ccccc1)SCCSC(=Nc1ccccc1)NC(=O)c1ccccc1)c1ccccc1`: the growth inhibition is -3%.

On to `CN(C)CCCNc1ccc(O)c2c1C(=O)c1ccccc1C2=O`, for which the growth inhibition was 92% (active).

As for `COC(=O)C(=O)C(/C=N/C(=S)NCCc1ccc(OC)c(OC)c1)=C(/O)c1ccc([N+](=O)[O-])cc1`, the growth inhibition was 6%.

For the compound `CCCC(=O)OCC1CC2C=CC1C2` (stereo not given), the growth inhibition is -3%.

On to `CN(NC(=O)/C(=C/c1cc(Cl)cc(Cl)c1O)NC(=O)c1ccccc1)c1cnn(-c2ccccc2)c(=O)c1Cl`, for which the growth inhibition is -13%.

On to `CC(C)N(C(=O)CC1(O)CCCCC1)C(C)C`, for which the growth inhibition was -1%.

`COC(=O)C1C(c2ccccc2)=N[C@@H](c2ccccc2)[C@H]1C(=O)OC` (stereo not given in full): the growth inhibition was 6%.

Consider `O=C1C(=Cc2ccccc2O)N=C(c2ccccc2)N1n1c(-c2ccccc2)nc2ccccc2c1=O`, for which the growth inhibition is -13%.

For the compound `CCOc1ccc2c(c1)[n+]([O-])c(-c1ccc([N+](=O)[O-])cc1)c(N)[n+]2[O-]`, the growth inhibition was 65%.

Take `O=C(NCCCNCCCCNCCCNC(=O)c1cc(-c2ccccc2)nc2ccccc12)c1cc(-c2ccccc2)nc2ccccc12`: the growth inhibition was 33%.

In the case of `CC1=C(C(=O)Nc2cccc3ccccc23)C(c2cccc([N+](=O)[O-])c2)C(C(=O)Nc2cccc3ccccc23)=C(C)N1`, the growth inhibition was 34%.

For the compound `O=C1OC(c2ccc(O)cc2)Sc2ccccc21` (stereo not given), the growth inhibition is -1%.

`CC(C)(C)c1ccc(-c2nc3ccccc3c(=O)o2)cc1`: the growth inhibition is -1%.

For the compound `O=C(N/C(=C/c1ccc(Cl)cc1Cl)c1nc2ccccc2s1)c1ccccc1`, the growth inhibition was 31%.

Regarding `O=C(O)C/C(=C\c1ccco1)C(=O)O`, the growth inhibition was -8%.

`CN(C)Cc1cc(N=Nc2ccc(Cl)c(Cl)c2)ccc1O`: the growth inhibition was -33%.

`CC(=O)OC1C(O)C(C)OC(OC(=O)C2CCC3C(C2)OC2(CC(OC(=O)/C=C/c4ccccc4)C(C)CO2)C32CO2)C1OC1OC(C)C(O)C(O)C1O` (stereo not given): the growth inhibition is 21%.

Regarding `O=C1c2ccccc2C(=O)c2c(/C=C\N3CCCCC3)ccnc21`, the growth inhibition is 48%.

Turning to `CCN(CC)c1ccc(NC(CC(O)c2ccccc2)c2ccccc2)cc1` (stereo not given), the growth inhibition is -4%.

`CCOC(=O)Nc1nc2ccc(SC#N)cc2s1`: the growth inhibition was 23%.

On to `CSC(SC)C(SC)SC`, for which the growth inhibition was 0%.

For `N#CC(C(=O)C(=O)Nc1ccc(Cl)cc1)c1c(Cl)cccc1Cl` (stereo not given), the growth inhibition was 27%.

Consider `CN(/N=C\c1cccc([N+](=O)[O-])c1)C(c1cccc([N+](=O)[O-])c1)N(C)/N=C/c1cccc([N+](=O)[O-])c1` (stereo not given), for which the growth inhibition was -7%.

Consider `Oc1cc(Br)cc2cc(Br)cnc12`, for which the growth inhibition was 92% (active).

`COc1ccccc1C(C)c1ccc2ccccc2c1C(=O)O` (stereo not given): the growth inhibition is -6%.

Consider `Cc1ccnc2[nH]c3ccccc3c(=O)c12`, for which the growth inhibition was 15%.

With `COc1cc(OC)c(/C=C\c2ccnc3ccccc23)c(OC)c1`, the growth inhibition was 22%.

Regarding `COC(=O)C1(COCc2ccccc2)CCCC2OC21` (stereo not given), the growth inhibition is 5%.

On to `O=[N+]([O-])/C(=C\c1cccs1)c1ccccc1`, for which the growth inhibition was 90% (active).

Consider `Cc1cc(C(O)(c2cc(C)c(O)c(C(=O)O)c2)c2cc(C)c(O)c(C(=O)O)c2)cc(C(=O)O)c1O`, for which the growth inhibition is -43%.

As to `CC(C)C(C)(C(=O)O)C(C)C`, the growth inhibition is -1%.

In the case of `CN(Cc1cc(Cl)cc(Cl)c1)CC(C(=O)c1ccccc1)c1ccccc1` (stereo not given), the growth inhibition is 14%.

For the compound `O=c1[nH]c(Cc2ccccc2)nc2c1sc1nc3ccccc3n12`, the growth inhibition was 8%.

For `CC(NNC(=S)N1CCCC1)c1cccnn1` (stereo not given), the growth inhibition was 98% (active).

On to `Cc1ccc2c(c1)C(O)(c1ccccc1)CCS2` (stereo not given), for which the growth inhibition was 46%.

The same assay, now with this note: S. cerevisiae bub3 mutant strain, at 50.0 µM (retest, dose inferred, filed as 5.0), hits give high values.
For `CC(C)N=C(NC(C)C)SCCCCCCSC(=NC(C)C)NC(C)C`, the growth inhibition is -2%.

`CCCCCOC(=S)SSSC(=S)OCCCCC`: the growth inhibition was 98% (active).

In the case of `CCCCCCCCCCCCCCCC[N+](C)(C)CC(=O)O`, the growth inhibition is 96% (active).

For `Cc1cc(C)c([O-])c(-[n+]2c(-c3ccccc3)cc(-c3ccccc3)cc2-c2ccccc2)c1`, the growth inhibition was -2%.

On to `CC(=O)NNc1ccc(Cl)cc1[N+](=O)[O-]`, for which the growth inhibition was 19%.

For `O=C(NC(=Nc1ccccc1)SCCSC(=Nc1ccccc1)NC(=O)c1ccccc1)c1ccccc1`, the growth inhibition was -3%.

Take `CN(C)CCCNc1ccc(O)c2c1C(=O)c1ccccc1C2=O`: the growth inhibition was 98% (active).

Regarding `COC(=O)C(=O)C(/C=N/C(=S)NCCc1ccc(OC)c(OC)c1)=C(/O)c1ccc([N+](=O)[O-])cc1`, the growth inhibition is -13%.

For `CCCC(=O)OCC1CC2C=CC1C2` (stereo not given), the growth inhibition was 2%.

`CN(NC(=O)/C(=C/c1cc(Cl)cc(Cl)c1O)NC(=O)c1ccccc1)c1cnn(-c2ccccc2)c(=O)c1Cl`: the growth inhibition is 43%.

As to `CC(C)N(C(=O)CC1(O)CCCCC1)C(C)C`, the growth inhibition is 6%.

For the compound `COC(=O)C1C(c2ccccc2)=N[C@@H](c2ccccc2)[C@H]1C(=O)OC` (stereo not given in full), the growth inhibition was 32%.

In the case of `O=C1C(=Cc2ccccc2O)N=C(c2ccccc2)N1n1c(-c2ccccc2)nc2ccccc2c1=O`, the growth inhibition is 45%.

For `CCOc1ccc2c(c1)[n+]([O-])c(-c1ccc([N+](=O)[O-])cc1)c(N)[n+]2[O-]`, the growth inhibition was 94% (active).

Consider `O=C(NCCCNCCCCNCCCNC(=O)c1cc(-c2ccccc2)nc2ccccc12)c1cc(-c2ccccc2)nc2ccccc12`, for which the growth inhibition was 64%.

On to `CC1=C(C(=O)Nc2cccc3ccccc23)C(c2cccc([N+](=O)[O-])c2)C(C(=O)Nc2cccc3ccccc23)=C(C)N1`, for which the growth inhibition is 58%.

As for `O=C1OC(c2ccc(O)cc2)Sc2ccccc21` (stereo not given), the growth inhibition was 29%.

For `CC(C)(C)c1ccc(-c2nc3ccccc3c(=O)o2)cc1`, the growth inhibition was 86% (active).

Consider `O=C(N/C(=C/c1ccc(Cl)cc1Cl)c1nc2ccccc2s1)c1ccccc1`, for which the growth inhibition was 98% (active).

Take `O=C(O)C/C(=C\c1ccco1)C(=O)O`: the growth inhibition is -13%.

With `CN(C)Cc1cc(N=Nc2ccc(Cl)c(Cl)c2)ccc1O`, the growth inhibition was 40%.

With `CC(=O)OC1C(O)C(C)OC(OC(=O)C2CCC3C(C2)OC2(CC(OC(=O)/C=C/c4ccccc4)C(C)CO2)C32CO2)C1OC1OC(C)C(O)C(O)C1O` (stereo not given), the growth inhibition was 97% (active).

As for `O=C1c2ccccc2C(=O)c2c(/C=C\N3CCCCC3)ccnc21`, the growth inhibition is 98% (active).

In the case of `CCN(CC)c1ccc(NC(CC(O)c2ccccc2)c2ccccc2)cc1` (stereo not given), the growth inhibition was 2%.

On to `CCOC(=O)Nc1nc2ccc(SC#N)cc2s1`, for which the growth inhibition is 93% (active).

As to `CSC(SC)C(SC)SC`, the growth inhibition is 99% (active).

For the compound `N#CC(C(=O)C(=O)Nc1ccc(Cl)cc1)c1c(Cl)cccc1Cl` (stereo not given), the growth inhibition is 6%.

With `CN(/N=C\c1cccc([N+](=O)[O-])c1)C(c1cccc([N+](=O)[O-])c1)N(C)/N=C/c1cccc([N+](=O)[O-])c1` (stereo not given), the growth inhibition was 16%.

On to `Oc1cc(Br)cc2cc(Br)cnc12`, for which the growth inhibition is 97% (active).

For `COc1ccccc1C(C)c1ccc2ccccc2c1C(=O)O` (stereo not given), the growth inhibition was 87% (active).

For `Cc1ccnc2[nH]c3ccccc3c(=O)c12`, the growth inhibition was 96% (active).

`COc1cc(OC)c(/C=C\c2ccnc3ccccc23)c(OC)c1`: the growth inhibition is 98% (active).

Regarding `COC(=O)C1(COCc2ccccc2)CCCC2OC21` (stereo not given), the growth inhibition is 79% (active).

For `O=[N+]([O-])/C(=C\c1cccs1)c1ccccc1`, the growth inhibition was 99% (active).

For the compound `Cc1cc(C(O)(c2cc(C)c(O)c(C(=O)O)c2)c2cc(C)c(O)c(C(=O)O)c2)cc(C(=O)O)c1O`, the growth inhibition was -3%.

Turning to `CC(C)C(C)(C(=O)O)C(C)C`, the growth inhibition was 0%.

As for `CN(Cc1cc(Cl)cc(Cl)c1)CC(C(=O)c1ccccc1)c1ccccc1` (stereo not given), the growth inhibition is 94% (active).

Take `O=c1[nH]c(Cc2ccccc2)nc2c1sc1nc3ccccc3n12`: the growth inhibition is 89% (active).

Take `CC(NNC(=S)N1CCCC1)c1cccnn1` (stereo not given): the growth inhibition is 99% (active).

Regarding `Cc1ccc2c(c1)C(O)(c1ccccc1)CCS2` (stereo not given), the growth inhibition is 96% (active).
